Source: PubChem BioAssay
Compounds with a hit are over-represented: about 2.5% of the library has one in this group of screens.
Cruzain inh Det = qHTS Assay for Promiscuous and Specific Inhibitors of Cruzain (with detergent) | Potency, µM, for inactives: max response, negative = inhibition, most hits filed as inhibitors | AID 1478, 2009 | Cruzipain (Trypanosoma cruzi), P25779 | 200,000 tested, 0.43% active | purified cruzain, Z-FR-AMC fluorescence, 0.01% Triton;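 further: plate controls were neutral wells for no effect and buffer without enzyme for full effect; nearly all actives have a fitted effect of over 40% in size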
Target sequence (P25779 123-467 limits assumed): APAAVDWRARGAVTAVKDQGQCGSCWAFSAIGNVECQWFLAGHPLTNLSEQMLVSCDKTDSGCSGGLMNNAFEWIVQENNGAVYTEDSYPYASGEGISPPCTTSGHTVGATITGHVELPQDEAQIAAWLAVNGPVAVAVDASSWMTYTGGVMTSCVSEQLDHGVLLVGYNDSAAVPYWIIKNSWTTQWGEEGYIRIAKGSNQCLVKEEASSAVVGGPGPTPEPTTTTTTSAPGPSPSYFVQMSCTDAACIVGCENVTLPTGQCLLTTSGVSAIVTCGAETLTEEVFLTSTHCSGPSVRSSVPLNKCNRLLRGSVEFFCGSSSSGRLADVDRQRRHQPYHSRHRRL
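Steps: dispense cruzain (1.5 nM final) in acetate buffer pH 5.5 with DTT and 0.01% Triton X-100; pin-transfer compounds; incubate 15 min RT; add Z-FR-AMC (2 uM final); read fluorescence every 30 s, using the 60 s intensity change.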
Cruzain noTriton = qHTS Assay for Promiscuous and Specific Inhibitors of Cruzain (without detergent) | Cruzipain (Trypanosoma cruzi), P25779 | purified cruzain, Z-FR-AMC fluorescence, no detergent | Potency, µM, for inactives: max response, negative = inhibition, actives largely listed as inhibitors | 200,000 tested, 2.3% active;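 further: plate controls were enzyme without inhibitor for no effect and buffer without enzyme for full effect; nearly all actives have a fitted effect of over 40% in size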
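Purified cruzain at 1.5 nM, pre-incubated 15 min with compound at room temperature in 100 mM sodium acetate pH 5.5, 5 mM DTT, 0.00005% Triton X-100. Reaction started with 2 uM Z-FR-AMC; AMC fluorescence increase over 60 s gives rate.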
The depositor's hits bear a star; ! = not active in a repeat. The call rests on the fitted dose curve; in most records, active means well fitted curve in the direction sought with a large enough effect; inconclusive means small, poorly fitted or top-dose-only effect, or another doubt; inactive means no such curve, though single readings can be large; an effect the other way counts as inactive or inconclusive. Potency means the concentration at half of the fitted maximal effect.

COc1ccc(CNC(=O)c2ccc3c(c2)NC(=O)C(CS(=O)(=O)Cc2ccccc2Cl)N3)cc1 (stereo not given) was read as Cruzain inh Det -0.9% and Cruzain noTriton 5.1%.
For COc1cc(CNC(=O)c2ccc3c(c2)c(C)c(C)n3Cc2cccc(C)c2)cc(OC)c1OC the results were Cruzain inh Det 0.8% and Cruzain noTriton -18.9%.
For CC[C@@H]1C(c2cccc(Cl)c2)=NN(c2ccccc2)[C@H]1C(=O)N1CCOC1=O the results were Cruzain inh Det -0.7% and Cruzain noTriton -29.9%.
Screening CCc1sc(Nc2cccc(C)c2C)nc1-c1cc2cccc(OC)c2oc1=O returned Cruzain inh Det 2.2% and Cruzain noTriton 5.4%.
For CCOc1ccc(-c2nnn(CC(=O)NCCc3c[nH]c4ccccc34)n2)cc1 the results were Cruzain inh Det -7.6% and Cruzain noTriton -16.6%.
For COc1ccccc1[C@@H]1C(c2cccc(C)c2)=NN(c2ccccc2)[C@H]1C(=O)N1CCOC1=O the results were Cruzain inh Det -4.4% and Cruzain noTriton 15.8µM*.
For O=C(c1ccccc1)N1CCCCC1CCN1CCCCC1 (stereo not given) the results were Cruzain inh Det 0.4% and Cruzain noTriton -10.6%.
`CCN1CC=C2C(C#N)=C(N)C(C#N)(C#N)C(CCc3ccccc3)C2C1` (stereo not given) gave Cruzain inh Det 14.1µM* and Cruzain noTriton 6.31µM*.
CCOC(=O)c1sc(-n2[nH]c(C)cc2=O)nc1C was read as Cruzain inh Det inconclusive and Cruzain noTriton 11.7%.
For CC(CNC(=O)C(C)(C)C)NC(=O)C(C)(C)C (stereo not given) the results were Cruzain inh Det -2.6% and Cruzain noTriton 5.01µM*.
For COc1ccccc1NC(=O)CSc1nc(-c2ccc(C(C)(C)C)cc2)c(C#N)c(=O)[nH]1 the results were Cruzain inh Det 25.1µM* and Cruzain noTriton inconclusive.
Screening COc1ccc(Cl)cc1NC(=O)c1cnc2sc(N3CCOCC3)nn2c1=O returned Cruzain inh Det 0.6% and Cruzain noTriton -15.1%.
`O=c1cc(-c2ccccc2)nc2nc(-c3ccco3)[nH]n12` gave Cruzain inh Det -0.6% and Cruzain noTriton 0.398µM*.
For Cc1nn(-c2ccccc2)c(N2CCCC2)c1/C=N/NC(=O)c1cccc(S(=O)(=O)Nc2ccc(Cl)cc2)c1 the results were Cruzain inh Det -6.4% and Cruzain noTriton inconclusive.
Cc1cc2ccccc2nc1SCC(=O)Nc1nc(-c2ccccc2)cs1 was read as Cruzain inh Det 4.4% and Cruzain noTriton 7.94µM*.
O=C1c2ccccc2C(=O)N1Cc1ccc2c(c1)OCO2 was read as Cruzain inh Det -1.8% and Cruzain noTriton -9.6%.
For COc1ccc(CCNC(=O)c2ccc3c(c2)ncn3-c2ccc(C(C)C)cc2)cc1OC the results were Cruzain inh Det -6.6% and Cruzain noTriton 15.8%.
Screening CC(=O)N/N=C/c1cc([N+](=O)[O-])ccc1OCCOc1ccccc1 returned Cruzain inh Det 1.8% and Cruzain noTriton 3.3%.
Cc1ccc(Cn2ccc(NC(=O)c3cc(-c4ccc(Cl)cc4)on3)n2)cc1 was read as Cruzain inh Det -3.2% and Cruzain noTriton 0.6%.
For Cc1ccc(NC(=O)Cn2c(-c3ccc4c(c3)OCO4)cn(-c3ccccc3)c2=O)cc1 the results were Cruzain inh Det -5.8% and Cruzain noTriton inconclusive.
For CCOC(=O)c1c(NC(=O)Cn2cnc3sc(C)c(-c4ccccc4)c3c2=O)sc(C)c1C the results were Cruzain inh Det -7.4% and Cruzain noTriton 12.6µM*.
CC(C)c1ccccc1NC(=O)CN1C(=O)c2cccc3cccc1c23 was read as Cruzain inh Det -2.7% and Cruzain noTriton 4.1%.
`COC(=O)c1ccc(OCC2c3cc(OC)c(OC)cc3CCN2C(=O)C(C)C)cc1` (stereo not given) gave Cruzain inh Det -0.9% and Cruzain noTriton inconclusive.
Cc1ccc(OCC(=O)Nc2nnc(SCc3cc(=O)c4ccccc4[nH]3)s2)cc1 was read as Cruzain inh Det 1.7% and Cruzain noTriton 11.5%.
For O=C(Nc1ncc(Cc2ccc(F)cc2)s1)c1ccc2c(c1)CC(c1ccccc1)OC2=O (stereo not given) the results were Cruzain inh Det -0.1% and Cruzain noTriton -17.6%.
`O=C1OCCN1C(=O)[C@H]1[C@H](c2ccc(Cl)cc2)C(c2cccc(Cl)c2)=NN1c1ccccc1` gave Cruzain inh Det -13.6% and Cruzain noTriton 17.8µM*.
COc1ccc2c(c1)C(=O)[C@H](OC(=O)Nc1ccc(OC(F)F)cc1)[C@@H](c1ccc(OC)c(Br)c1)O2 was read as Cruzain inh Det -3.6% and Cruzain noTriton -8.6%.
O=C1CS(=O)(=O)C2(C(=O)N(Cc3cccc(F)c3)c3ccccc32)N1c1ccccc1 (stereo not given) was read as Cruzain inh Det -6.0% and Cruzain noTriton 10µM*.
CCC(C)C(=O)Nc1nc(C)c(-c2csc(Nc3cc(OC)ccc3OC)n2)s1 (stereo not given) was read as Cruzain inh Det -5.6% and Cruzain noTriton -19.8%.
`COC(=O)c1c(NC(=O)COc2ccc(Cl)cc2)sc(C)c1C` gave Cruzain inh Det -3.1% and Cruzain noTriton -4.1%.
Cc1ccc2oc(-c3cc(NC(=O)c4ccco4)ccc3Cl)nc2c1 was read as Cruzain inh Det -11.0% and Cruzain noTriton -0.3%.
For CC1(C)Cc2c(c(N3CCCCC3)[nH]c(=S)c2C#N)CS1 the results were Cruzain inh Det -1.3% and Cruzain noTriton 12.6µM*.
Cc1ccccc1Cn1cc(S(=O)(=O)CC(=O)Nc2nccs2)c2ccccc21 was read as Cruzain inh Det -6.7% and Cruzain noTriton 15.8µM*.
For O=C(Nc1cc(-c2ccc(F)c(F)c2)no1)c1ccccc1F the results were Cruzain inh Det -3.1% and Cruzain noTriton 25.1µM*.
For Cc1cccc(N2CCN(C(=O)CS(=O)(=O)c3cccc4nsnc34)CC2C)c1 (stereo not given) the results were Cruzain inh Det -2.4% and Cruzain noTriton 1.5%.
`Cc1ccc2c(=O)cc(C(=O)Nc3ccc(S(=O)(=O)N4CCCCC4C)cc3)oc2c1C` (stereo not given) gave Cruzain inh Det -1.6% and Cruzain noTriton -2.5%.
For N#Cc1ccc(-c2csc(NC(=O)c3ccc(S(=O)(=O)N4CCc5ccccc5C4)cc3)n2)cc1 the results were Cruzain inh Det -2.2% and Cruzain noTriton 6.31µM*.
Screening CCOc1ccc(Nc2sc(C(=O)c3cccc(OC)c3)c(N)c2S(=O)(=O)c2ccccc2)cc1 returned Cruzain inh Det -2.4% and Cruzain noTriton 12.6µM*.
CCC(=O)Nc1cccc(-c2cn3c(C)csc3n2)c1 was read as Cruzain inh Det -0.7% and Cruzain noTriton 1.9%.
Screening NC(=NCc1ccccc1)NC(=O)c1nc(Cl)c(N)nc1N returned Cruzain inh Det -13.1% and Cruzain noTriton 14.1µM*!.
Cc1ccc(NC(=O)c2ccc(-n3c(C)nnc3C)cc2)cc1F was read as Cruzain inh Det -2.8% and Cruzain noTriton -7.4%.
`CCCC(C)C(=O)Nc1nc(C)c(-c2csc(Nc3cc(Cl)ccc3C)n2)s1` (stereo not given) gave Cruzain inh Det 4.1% and Cruzain noTriton 12.6µM*.
`Cc1cc2oc(C(=O)Nc3c(C)n(C)n(-c4ccccc4)c3=O)cc(=O)c2cc1C` gave Cruzain inh Det -2.6% and Cruzain noTriton -0.1%.
`Cc1cc(OCC(=O)NC(Cc2c[nH]c3ccccc23)C(=O)O)ccc1Cl` (stereo not given) gave Cruzain inh Det -12.0% and Cruzain noTriton 28.0%.
